This is an account of results in PubChem BioAssay AID624483 (NMMLSC, 2012).

The structures appear in SMILES notation. In all, about 360,000 compounds went through this assay and about 11,000 (3.1%) were called active. Roughly 2% stayed inconclusive and do not appear here. Cut-off read from the data, not from the text of the source: active = fluorescence intensity above about 16000; inconclusive = no clear call, values can overlap the other calls; inactive = below that. The list comes from a sample in which actives are over-represented; it also holds similar structures and randomly drawn compounds.

The nature of the assay: counter-screen for toxin protease inhibitors: compound fluorescence, primary screen, artefact control for toxin protease inhibitor project, biochemical, multiplex microsphere, HTS (AID 624483). To be noted: compound autofluorescence counterscreen, microsphere flow cytometry; stronger effect = higher value. (A counterscreen serves to expose hits that act by an unwanted route or on another target.)
In the case of `Cn1c(=O)c2c(nc(SCCNS(=O)(=O)c3ccccc3)n2C)n(C)c1=O`, the fluorescence intensity was 10500 (inactive). To `Cc1cccc(-n2ncc(C#N)c2-n2cccc2)c1` belongs 19100 (active). To `CCOCCC(=O)Nc1ccc2c(c1)c(=O)n(C)n2-c1ccc2ccccc2c1` belongs 4100 (inactive). To `CN(Cc1nc2ccccc2c(=O)[nH]1)Cc1cc(=O)oc2ccc3ccccc3c12` belongs 10600 (inactive); to `Cc1nc(C(F)(F)F)ccc1C(=O)N1CCC1(C)C(=O)NS(=O)(=O)c1ccccc1Cl` (configuration not stated), 2880 (inactive); to `CN(C)C1CN(Cc2cn(Cc3ccccc3)nn2)S(=O)(=O)C1` (configuration not stated), 4320 (inactive). On to `O=C(O)C(c1cccs1)C1(O)CCCCC1` (configuration not stated), for which the fluorescence intensity was 3860 (inactive). To `CC(C)C[C@H]1CN([C@@H](Cc2ccccc2)CN2CCC[C@@H]2CN2C(=O)C(=O)NC[C@@H]2Cc2ccc(O)cc2)C(=O)C(=O)N1CCc1ccccc1` belongs 5350 (inactive). Consider `O=C(c1cc2ccccc2o1)N1CCN(S(=O)(=O)c2ccc(Cl)s2)CC1`, for which the fluorescence intensity was 3540 (inactive). To `COCc1[nH]nc2c1C(C1C=CCCC1)C(C#N)=C(N)O2` (configuration not stated) belongs 11600 (inactive); to `CCC(=O)Nc1nnc(S(=O)(=O)N(CC(C)C)c2ccccc2)s1`, 3230 (inactive); to `COC(=O)[C@@]1(Sc2ccc(C)cc2)CC(=O)N(c2cccc(SC)c2)[C@@H]1c1ccccc1`, 4090 (inactive). To `CCOC(=O)N1CCN(C(=S)Nc2ccc(C)cc2C)CC1` belongs 2140 (inactive). To `Cc1cc(Br)cn2c(Cc3ccccc3C(F)(F)F)c(-c3ccc(Cl)cc3)nc12` belongs 5850 (inactive).

`Cc1nc(N)[nH]c(=O)c1Oc1cccc(C(F)(F)F)c1`: the fluorescence intensity was 6010 (inactive). To `CCOc1ncccc1C(=O)N(C)CC(=O)Nc1ccc(F)cc1` belongs 2630 (inactive). To `CCCCNC(=O)C[C@@H]1C[C@@]2(C(=O)OCC)CCC=C2N(Cc2cccc3ccccc23)C1=O` belongs 5990 (inactive); to `COc1ccc(S(=O)(=O)N2CCC(C(=O)N3CCCC3)CC2)cc1C`, 2980 (inactive). As to `C[C@H](NC(=O)[C@@H]1CCCN1C(=O)[C@@H]1CCCN1C(=O)c1ccccc1)c1ccccc1`, the fluorescence intensity was 6120 (inactive). With `Oc1ccc2ccc3cccc[n+]3c2c1`, the fluorescence intensity is 4220 (inactive). To `CCNC(=O)NC(=O)C(C)OC(=O)c1cc(S(=O)(=O)N2CCCCCC2)ccc1OC` (configuration not stated) belongs 3480 (inactive); to `O=C(O)CCSc1nnc(-c2ccccc2)n1-c1ccccc1`, 22100 (active).

As for `Cc1noc(NS(=O)(=O)c2ccc(N3CC(O)=C(c4ccccc4)C3=N)cc2)c1C`, the fluorescence intensity is 2440 (inactive). To `CCOC(=O)CN1CCC(c2ccccc2)CC1` belongs 2610 (inactive). To `COc1ccc(C)cc1S(=O)(=O)Nc1cccc(Cl)c1Cl` belongs 2450 (inactive). To `Cc1ccnc2nc(C(=O)Nc3nnc(-c4ccccc4)o3)nn12` belongs 4840 (inactive).

As to `CCOc1ccc(/C=C(/C#N)c2nnc(N3CCOCC3)n2-c2ccccc2)cc1OC`, the fluorescence intensity was 3950 (inactive). To `CCOC(=O)C1=C(c2ccccc2)NC(=O)NC1c1cc(OC)c(OC)cc1OC` (configuration not stated) belongs 2970 (inactive); to `CCCS(=O)(=O)N1CCCC(C(=O)NCc2ccco2)C1` (configuration not stated), 2870 (inactive); to `CC(=O)NC(c1ccccc1)c1nc(-c2ccccc2C)cs1` (configuration not stated), 3560 (inactive). On to `C=CCn1c(COc2ccc(F)cc2)nnc1SCC(=O)Nc1cccc(S(N)(=O)=O)c1`, for which the fluorescence intensity is 4780 (inactive). On to `Cc1cccc(OCCNC(=O)CSc2ccc(C(F)(F)F)cc2[N+](=O)[O-])c1`, for which the fluorescence intensity is 2620 (inactive). To `CCc1nc2ccc(C(=O)N3CCC(O)(Cc4ccccc4)CC3)cn2c1N(C)C(=O)Cc1ccccc1` belongs 3520 (inactive); to `Nc1c(N(Cc2ccco2)C(=O)c2cccc(F)c2)c(=O)[nH]c(=O)n1Cc1ccccc1`, 6060 (inactive).

`CC1(C)CC(=O)C=C(NCCCNC2CCCCC2)C1`: the fluorescence intensity was 16400 (active).

In the case of `Cc1ccc(S(=O)(=O)N2CCCCC2)cc1NC(=O)CCNC(=O)c1ccccc1Cl`, the fluorescence intensity was 3400 (inactive). To `Cc1ccc(-c2noc(CSc3nnc(-c4cccs4)n3C)n2)cc1` belongs 9700 (inactive); to `CC(=O)Nc1cccc(NC(=O)CSc2nccn2Cc2ccc(F)cc2)c1`, 6150 (inactive).

As to `CCOc1ccccc1C1C(C(=O)OC)=CN(C)C=C1C(=O)OC`, the fluorescence intensity was 19700 (active). To `O=C(NCC1CCCO1)/C(=C/c1ccc(Cl)cc1)NC(=O)c1ccccc1` (configuration not stated) belongs 2550 (inactive); to `COc1ccc(NC(=O)C(Br)C(C)C)cc1` (configuration not stated), 3200 (inactive); to `CCc1oc(-c2ccc(OC)cc2)c(C(=O)OCCCCCO)c1C(C)OCCO` (configuration not stated), 5030 (inactive). To `CCCC(C)C(=O)NCc1ccncc1` (configuration not stated) belongs 2180 (inactive); to `COc1ccc(C(C#N)=C2C=CC(=NO)c3ccccc32)cc1`, 5680 (inactive).

As for `O=C(c1ccccc1)c1cc(-c2ccccn2)c(N2CCOCC2)s1`, the fluorescence intensity is 25300 (active). Consider `CCOC(=O)C1C(c2ccc(OC)c(OC)c2)c2c([nH][nH]c2=O)CC1(C)O` (configuration not stated), for which the fluorescence intensity was 4630 (inactive). For the molecule `COc1ccc(C(C)(O)c2nc(-c3cc(F)cc(F)c3)cs2)cc1` (configuration not stated), the fluorescence intensity is 3820 (inactive). To `Cn1cccc1Cc1nnc(SCC(=O)NCCc2ccccc2)n1-c1ccc(F)cc1` belongs 5310 (inactive); to `Cc1ccc(NC(=S)N/N=C2/CCCc3c(C)cc(C)cc32)cc1`, 20600 (active); to `Cc1ccc(S(=O)(=O)/N=S(\C)C(C)C)cc1` (configuration not stated), 2730 (inactive). To `Cc1ccc2c(c1)N(CC(=O)N1CCCc3ccccc31)C(=O)C(C)O2` (configuration not stated) belongs 22200 (active); to `CC1=C(C(=O)N(C(C)C)C(C)C)CC(CC(=O)NCC2CCCCC2)C(=O)N1Cc1ccccc1` (configuration not stated), 5490 (inactive). On to `Cc1nnc(SCCCn2c(N3CCCCC3)nc3c2c(=O)[nH]c(=O)n3C)s1`, for which the fluorescence intensity was 20700 (active). To `O=c1oc2ccccc2c(CNc2ccccc2)c1[N+](=O)[O-]` belongs 3710 (inactive); to `COc1ccc(OC)c(NC(=S)N2CCc3ccccc3C2)c1`, 2080 (inactive); to `O=C1NC[C@H](Cc2ccc(O)cc2)N(C[C@@H]2CCCN2C[C@H](Cc2ccccc2)N2C[C@H](Cc3ccccc3)N(CC3CCCCC3)C(=O)C2=O)C1=O`, 7010 (inactive). To `OC(c1ccc(Cl)c(F)c1)c1ncc(-c2ccccc2Cl)[nH]1` (configuration not stated) belongs 3970 (inactive); to `COc1cccc(N(CC(=O)NC2CCCC2)C(=O)Cn2nnc(-c3ccc(C)cc3)n2)c1`, 20000 (active); to `Cc1cccc(N(CC(=O)N2CCOCC2)S(C)(=O)=O)c1`, 8740 (inactive). To `Cc1ccc2[nH]c(=O)c(-c3nc4c(C)cccn4c3NCc3ccco3)cc2c1` belongs 2400 (inactive).

Consider `CCOc1cccc(-c2nnc(SCC(=O)NC3CC3)n2C)c1`, for which the fluorescence intensity was 5480 (inactive). For `Cc1cccc(-n2c(N)c(C(=O)N3CCN(C)CC3)sc2=S)c1`, the fluorescence intensity is 2920 (inactive). To `CCn1cc(C(=O)N2CC=C(c3ccccc3)CC2)c(=O)c2ccc(C)nc21` belongs 11100 (inactive). To `CCOC(=O)C1(S(=O)(=O)c2ccc(Cl)cc2)CCN(Cc2ccccc2)CC1` belongs 22200 (active); to `CCn1c(SCC(=O)NCC2CCCO2)nc2ccccc21` (configuration not stated), 4090 (inactive); to `N/C(=N\OC(=O)CC1CCCCC1)c1ccccc1`, 2550 (inactive). To `COc1ccc(NC(C)=O)cc1NC(=O)CN1CCN(C2c3ccccc3-c3ccccc32)CC1` belongs 4260 (inactive); to `COc1ccc(-c2cc(C(=O)N3CCN(Cc4ccc5c(c4)OCO5)CC3)on2)cc1OC`, 5740 (inactive); to `COc1ccc(S(=O)(=O)N(C)C)cc1NC(=O)CSc1ncccn1`, 2020 (inactive).

With `COCCOC(=O)C1=C(C)NC(=O)NC1c1cc2c(cc1Br)OCO2` (configuration not stated), the fluorescence intensity was 3890 (inactive). For `O=C(c1cc(-c2ccncc2)nc2ccccc12)N1CCC2(CC1)OCCO2`, the fluorescence intensity is 23100 (active). For the molecule `CCCc1nc2c3ccccc3ccn2c1Cc1ccccc1C(F)(F)F`, the fluorescence intensity is 5310 (inactive).

In the case of `CC(=O)Nc1cncc(-c2ccccc2CO)n1`, the fluorescence intensity was 3670 (inactive).

Turning to `COCC(C)n1c(SCC(=O)NC2CCCCC2C)nc2ccccc2c1=O` (configuration not stated), the fluorescence intensity was 2940 (inactive). To `COc1ccc(C(=O)NCc2nnc(SCCOc3ccccc3)n2C)cc1` belongs 5100 (inactive); to `CC(C)(C)C(=O)NC(NC(=S)Nc1ccc(S(N)(=O)=O)cc1)C(Cl)(Cl)Cl` (configuration not stated), 1960 (inactive); to `CCCCSc1nnc(-c2ccc(C)cc2)o1`, 11000 (inactive).

On to `O=C(NCc1ccc2c(c1)OCO2)C12CC3CC(CC(C3)C1)C2`, for which the fluorescence intensity was 21300 (active). To `COc1cc(CCN=Cc2ccccc2O)c([N+](=O)[O-])cc1OC` belongs 6170 (inactive); to `CCOC(=O)Cc1csc(NC(=O)CSc2nnc(-c3cccnc3)n2Cc2ccco2)n1`, 4600 (inactive); to `CCCC1NC(=O)NC(C)=C1C(=O)OCC` (configuration not stated), 20200 (active). To `COc1ccccc1CNc1nc(Nc2ccccc2Cl)c2sccc2n1` belongs 3450 (inactive). To `Cc1ccnc(SCCn2c(Br)nc3c2c(=O)[nH]c(=O)n3C)n1` belongs 2110 (inactive); to `CCN(CC)C(=O)CSC1c2ccccc2C(=O)N1c1ccccc1` (configuration not stated), 23100 (active); to `CS(=O)(=O)N(CC(=O)N1CCOCC1)c1cccc(Cl)c1Cl`, 4130 (inactive).

Regarding `CN(Cc1ccc2nsnc2c1)Cc1nc(Cc2cccc(F)c2)no1`, the fluorescence intensity is 4550 (inactive). Consider `COc1ccccc1CC(=O)Nc1ccc(S(=O)(=O)N2CCCC2)cc1`, for which the fluorescence intensity is 4360 (inactive). To `O=[N+]([O-])c1ccc(C=Nc2ccc(Cl)cc2Cl)s1` belongs 22300 (active); to `Cc1cccc(NS(=O)(=O)c2cccc(C(=O)NNC(=O)c3ccccc3O)c2)c1`, 3510 (inactive). To `CC1(C(=O)NS(=O)(=O)c2ccc(C#N)cc2)CCN1C(=O)c1ccc(C2CCCCC2)cc1` (configuration not stated) belongs 3450 (inactive).

In the case of `COc1cc(OC)cc(C2=Cc3ccccc3C(CC(=O)c3ccco3)N2c2ccc(-c3cnc(OC)nc3)cc2)c1` (configuration not stated), the fluorescence intensity is 5230 (inactive). To `CC(=O)NC(C)(C)C1CC=C(C)/C(=N\O)C1` (configuration not stated) belongs 17100 (active); to `CCN(c1ccccc1)S(=O)(=O)c1ccc(NC(=O)C(C)(C)C)cc1`, 23900 (active).

As for `CCc1nc2c(OCc3cccc(OC)c3)cccn2c1N(C)C(=O)C(C)C`, the fluorescence intensity was 4100 (inactive). As for `Cc1cc(Br)cn2c(Cc3cccc(F)c3)c(-c3cccc(Br)c3)nc12`, the fluorescence intensity was 5680 (inactive).

With `CCOC(=O)[C@]12CCCC=C1N(Cc1ccc3c(c1)OCO3)C(=O)[C@H](CC(=O)N1CCN(C(=O)c3ccco3)CC1)C2`, the fluorescence intensity is 3930 (inactive). To `O=C1C(=O)N(c2ccccc2)c2ccccc21` belongs 22200 (active).
